Experimental data: paper PMC5540273 (PLoS ONE, 2017)
Where “and” joins values, the source holds several entries; their conditions need not be identical. Equal entries are not always repeated. Where two headings read alike, the source gives them in different places.

Experiments:
EPHB6 = settings: concentration: 1 μM, replicates: in singlicate, n = 1
ERBB2 = settings: concentration: 1 μM, replicates: in singlicate, n = 1
ERBB3 = settings: concentration: 1 μM, replicates: in singlicate, n = 1
ERBB4 = settings: concentration: 1 μM, replicates: in singlicate, n = 1
ERK1 = tested on: T1, ERK1; settings: concentration: 1 μM, replicates: in singlicate, n = 1
T1 construct: gene MAPK3

ERK2 = tested on: T2, ERK2; settings: concentration: 1 μM, replicates: in singlicate; n = 1
T2 construct: gene MAPK1

ERK3 = tested on: T3, ERK3; settings: concentration: 1 μM, replicates: in singlicate, n = 1
T3 construct: gene MAPK6

ERK4 = tested on: T4, ERK4; settings: concentration: 1 μM, replicates: in singlicate, n = 1
T4 construct: gene MAPK4

ERK5 = tested on: T5, ERK5; settings: concentration: 1 μM, replicates: in singlicate, n = 1
T5 construct: gene MAPK7

ERK8 = tested on: T6, ERK8; settings: concentration: 1 μM, replicates: in singlicate; n = 1
T6 construct: gene MAPK15
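Also: KINOMEscan kinase panel screen.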

Compound	%Inh (EPHB6)	%Inh (ERBB2)	%Inh (ERBB3)	%Inh (ERBB4)	%Inh (ERK1)	%Inh (ERK2)	%Inh (ERK3)	%Inh (ERK4)	%Inh (ERK5)	%Inh (ERK8)	%Inh (EPHB6; 1 µM)	%Inh (ERBB2; 1 µM)	%Inh (ERBB3; 1 µM)	%Inh (ERBB4; 1 µM)	%Inh (ERK1; 1 µM)	%Inh (ERK3; 1 µM)	%Inh (ERK4; 1 µM)	%Inh (ERK5; 1 µM)
CN(C1=C(c2ccccc2)C(=O)NC1=O)c1ccccc1 [SB-334860]	20%	29%	0%	33%	1%	13%	1%	44%	0%	0%	–	–	–	–	–	–	–	–
CCCCCc1nc2c(N)ncnc2n1CCCCC [SKF-97255]	6%	4%	0%	0%	0%	0%	0%	0%	0%	29%	–	–	–	–	–	–	–	–
Fc1ccc(-c2ncn(CCCN3CCOCC3)c2-c2cccnc2)cc1 [SB-211743]	0%	0%	0%	0%	0%	8%	0%	0%	0%	29%	–	–	–	–	–	–	–	–
COCCNC(=O)c1ccc(-c2cc(C(=O)NC3CC3)cc(F)c2C)cc1 [GW868318]	23%	13%	29%	8%	2%	25%	6%	8%	0%	29%	–	–	–	–	–	–	–	–
COc1cc2c(cc1OC[C@@H](O)CO)ncc1c3ccc(C#N)cc3[nH]c21	44%	22%	2%	0%	0%	15%	0%	7%	0%	33%	–	–	–	–	–	–	–	–
O=c1cc(N2CCOCC2)nc2n(Cc3cccc(C(F)(F)F)c3)ccn12 [GSK2297543]	0%	16%	0%	5%	0%	0%	0%	12%	0%	0%	–	–	–	–	–	–	–	–
Cn1ccc2ncnc(Oc3ccc(NC(=O)Nc4ccncc4)c(Cl)c3)c21	0%	15%	0%	0%	0%	0%	5%	0%	0%	1%	–	–	–	–	–	–	–	–
Cn1cc(-c2ccc3c(c2)CCN3C(=O)Cc2ccccc2Cl)c2c(N)ncnc21 [GSK2608885]	98.3%	97.2%	86%	98.9%	0%	0%	0%	23%	47%	0%	–	–	–	–	–	–	–	–
Cl.Oc1cccc(Nc2ccnc3cc(-c4ccncc4)ccc23)c1 [GW494601]	86%	0%	40%	38%	0%	0%	2%	26%	0%	0%	–	–	–	–	–	–	–	–
O=C(NOCC1CC1)c1ccc(F)c(F)c1Nc1ccc(I)cc1Cl	0%	0%	0%	0%	0%	8%	0%	17%	0%	8%	–	–	–	–	–	–	–	–
Cc1c2ccc(N(C)c3ccnc(Nc4cccc(S(N)(=O)=O)c4)n3)cc2nn1Cc1ccccc1.Cl.Cl [GW787226]	98.9%	0%	0%	0%	0%	0%	0%	0%	12%	3%	–	–	–	–	–	–	–	–
NCC(NC(=O)c1cc(-c2cn[nH]c2)c(-c2ccnc3[nH]ccc23)s1)c1ccccc1.O=C(O)C(F)(F)F.O=C(O)C(F)(F)F (centres unmarked) [GSK1325775]	12%	32%	0%	10%	0%	0%	20%	9%	0%	51%	–	–	–	–	–	–	–	–
O=C(c1ccc(-c2cc(-c3c[nH]nc3-c3ccccn3)ccn2)cc1)N1CCOCC1 [GW812171]	0%	11%	0%	0%	0%	0%	0%	16%	0%	5%	–	–	–	–	–	–	–	–
Fc1ccc(-c2ncn(CCCN3CCOCC3)c2-c2ccccn2)cc1 [SB-211742]	0%	10%	52%	6%	0%	5%	0%	0%	19%	0%	–	–	–	–	–	–	–	–
CC(C)(CN)c1nc(-c2ccc(Cl)c(O)c2)c(-c2ccncc2)[nH]1.O=C(O)C(F)(F)F [SB-477794]	–	–	–	–	–	0%	–	–	–	0%	2% and 28%	83% and 80%	42% and 45%	26% and 35%	0% and 11%	20% and 0%	13% and 20%	32% and 56%
c1ccc(-c2cc(-c3c[nH]nc3-c3ccccn3)ccn2)cc1 [GW576604]	0%	0%	16%	52%	8%	0%	0%	3%	0%	0%	–	–	–	–	–	–	–	–
COc1ccc(Nc2ncc(C#N)c(Nc3ccccc3C(N)=O)n2)cc1N1CCN(C)CC1.Cl [GSK1558669]	98.3%	80%	96.6%	88%	7%	0%	100%	100%	99.9%	98.9%	–	–	–	–	–	–	–	–
